FLuc inh-1: inhibitors of firefly (Photinus pyralis) luciferase | purified P. pyralis luciferase, luminescence, biochemical | Potency, µM (titrated, usually from 115 µM), most hits filed as inhibitors | 76,000 compounds, 2.5% hits | AID 1347043; further: on the % scale 0 is the no-effect control and ±100 the full control effect; nearly all actives have a fitted effect of over 65% in size
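Biochemical qHTS: compound (6-point titration) added to 10uM D-luciferin plus 10uM ATP in Tris acetate pH 7.5 buffer with Mg, Tween-20 and BSA, then purified enzyme at 10nM; light output imaged.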
NIH3T3 tox: NIH 3T3 cell cytotoxicity. NIH 3T3 viability, CellTiter-Glo ATP luminescence, 48-72 h. Potency, µM (highest dose often 96.7 µM), for inactives: at the top dose activity change, negative = cytotoxicity, most hits filed as inhibitors. 94,000 compounds, 4.3% hits; further: on the % scale 0 is the no-effect control and ±100 the full control effect; nearly all actives have a fitted effect of over 55% in size
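Cytotoxicity was measured by CellTiter-Glo ATP luminescence after 48 or 72 h compound exposure at 37 °C. Mouse NIH 3T3 fibroblasts were seeded at 400 cells/well and dosed by 23 nL pin transfer.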
HEK cytotox: cytotoxic compounds in HEK 293 cells | Potency, µM (top dose mostly 115 µM), without a hit: at the top dose activity change, negative = cytotoxicity, actives largely listed as inhibitors | HEK 293 viability, ATP luminescence (CellTiter-Glo), 48-72 h | 94,000 compounds, 6.6% hits | AID 1345083; further: on the % scale 0 is the no-effect control and ±100 the full control effect; nearly all actives have a fitted effect of over 60% in size
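Luminescence from cellular ATP, measured with CellTiter-Glo, indicates HEK 293 viability. Cells plated at 250 cells/well are treated with compound for 48 or 72 hr at 37 degree Celsius before reagent addition.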
GPT2 inh: GPT2 alanine aminotransferase inhibition; 100,000 compounds, 0.25% hits; AID 1671188; Q8TD30; Recombinant GPT2, coupled pyruvate oxidase/HRP Amplex Red fluorescence; Potency, µM (doses to about 57.7 µM), for inactives: at the highest dose activity change, negative = inhibition, usual class: inhibitors; further: on the % scale 0 is the no-effect control and ±100 the full control effect; nearly all actives have a fitted effect of over 60% in size
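Fluorescence read-out: pyruvate from GPT2 turnover coupled to pyruvate oxidase, HRP and Amplex Red (0.2mM ThPP, 0.2U/mL PO and HRP, 50uM Amplex final). Substrates 250uM a-KG, 2mM L-alanine; enzyme 10ng/uL; 30 min RT.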
hNpr1 antagonist: blocks ANP-stimulated signaling of human Npr1 receptor. 76,000 compounds, 1.6% hits. HEK293 hNpr1 GloSensor cGMP, ANP-stimulated luminescence. Potency, µM (top dose mostly 46.3 µM), for the others: top-dose activity change, negative = inhibition, most hits filed as inhibitors; calls by dose curve; further: on the % scale 0 is the no-effect control and ±100 the full control effect; nearly all actives have a fitted effect of over 60% in size
Target sequence (P16066 whole entry, looked up): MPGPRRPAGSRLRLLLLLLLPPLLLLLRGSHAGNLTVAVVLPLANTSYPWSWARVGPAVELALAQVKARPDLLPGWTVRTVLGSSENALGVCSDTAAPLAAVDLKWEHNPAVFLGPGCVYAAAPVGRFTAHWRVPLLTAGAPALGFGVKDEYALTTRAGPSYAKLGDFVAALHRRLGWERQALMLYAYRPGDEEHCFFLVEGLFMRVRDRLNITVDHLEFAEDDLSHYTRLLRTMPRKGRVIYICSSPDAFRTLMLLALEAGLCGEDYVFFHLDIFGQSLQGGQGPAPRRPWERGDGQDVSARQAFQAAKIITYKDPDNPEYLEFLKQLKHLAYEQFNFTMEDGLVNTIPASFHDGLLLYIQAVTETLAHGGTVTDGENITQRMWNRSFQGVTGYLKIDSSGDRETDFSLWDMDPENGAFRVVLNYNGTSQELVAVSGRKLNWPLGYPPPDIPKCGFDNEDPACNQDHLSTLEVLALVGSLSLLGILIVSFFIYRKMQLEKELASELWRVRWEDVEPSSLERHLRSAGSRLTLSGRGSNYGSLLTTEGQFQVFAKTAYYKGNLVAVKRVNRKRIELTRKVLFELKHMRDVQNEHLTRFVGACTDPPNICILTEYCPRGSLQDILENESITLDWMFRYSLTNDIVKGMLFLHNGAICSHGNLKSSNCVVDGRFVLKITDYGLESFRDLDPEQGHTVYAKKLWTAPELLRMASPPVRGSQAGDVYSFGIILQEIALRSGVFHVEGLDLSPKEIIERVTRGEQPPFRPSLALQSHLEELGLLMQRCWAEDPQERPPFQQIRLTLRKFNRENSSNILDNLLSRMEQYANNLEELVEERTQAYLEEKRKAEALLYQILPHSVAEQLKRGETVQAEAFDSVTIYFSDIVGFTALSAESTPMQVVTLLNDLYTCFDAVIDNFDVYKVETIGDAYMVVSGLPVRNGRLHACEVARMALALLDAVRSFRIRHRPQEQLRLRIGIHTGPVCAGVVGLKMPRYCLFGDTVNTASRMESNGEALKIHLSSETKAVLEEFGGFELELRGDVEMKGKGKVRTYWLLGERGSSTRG
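Compound pre-incubated 30 min at room temperature on GloSensor-loaded HEK293 cells stably carrying hNpr1 and the pGS-40F cGMP biosensor. Stimulation uses hNppA at 0.1 nM final; luminescence is taken at baseline and 20 min post-agonist.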
FLuc SDR -ATP: firefly luciferase binding stabilization, ATP absent | shares compounds with FLuc inh-1 | Purified FLuc-C-HiBiT, Nano-Glo HiBiT luminescence, no ATP | Potency, µM (top dose mostly 32.7 µM), without a hit: at the highest dose activation (signal gain), usual class: activators | 1,300 compounds, 7.8% hits | AID 1963318; further: nearly all actives have a fitted effect of over 55% in size
FLuc SDR ATP: binders stabilizing firefly luciferase, plus ATP. 1,300 compounds, 8.7% hits. shares compounds with FLuc inh-1. AID 1963319. Potency, µM (series often up to 32.7 µM), for the others: at the highest dose activation (gain of signal), hits mostly activators. purified FLuc-C-HiBiT + ATP, HiBiT complementation luminescence;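 further: signal reports ligand binding via conformational change of the enzyme rather than luciferase catalysis; % of control where 0% means no effect; nearly all actives have a fitted effect of over 55% in size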
FLuc inh-2: firefly luciferase enzyme inhibition; shares compounds with FLuc inh-1; purified FLuc-C-HiBiT enzyme, luciferin luminescence; Potency, µM (titrated, usually from 32.7 µM), without a hit: at the highest dose activity change, negative = inhibition, usual class: inhibitors; 1,300 compounds, 42% hits; AID 1963320; further: on the % scale 0 is the no-effect control and ±100 the full control effect; nearly all actives have a fitted effect of over 70% in size
Starred values were filed as active, the others as inactive; [ ] = dose if it differs, or a comment. The list is not random: actives were taken first. Their share in the collection is about 10%. Unless noted, the call rests on the fitted dose curve; in most records, active means well fitted curve in the direction sought with a large enough effect; inconclusive means small, poorly fitted or top-dose-only effect, or another doubt; inactive means no such curve, though single readings can be large; an effect the other way counts as inactive or inconclusive. Potency means the concentration at half of the fitted maximal effect.

What do the screens show for `O=C(Nc1ccc(Cl)cc1)C1CCN(C(=O)c2ncn3c2COC(c2ccccc2)C3)CC1` (centres undefined)?
FLuc inh-1: 1.78µM*; NIH3T3 tox: inactive; HEK cytotox: 6.4%; GPT2 inh: inactive; hNpr1 antagonist: inconclusive; FLuc SDR -ATP: 13.7%; FLuc SDR ATP: 1.11µM*; FLuc inh-2: 1.76µM*

How did CC(=O)NC1(C)CCCN(Cc2cccc(-c3ccccc3)c2)C1 (centres undefined) do in these assays?
FLuc inh-1: inactive; NIH3T3 tox: inconclusive; HEK cytotox: inconclusive; GPT2 inh: -5.1%[88.5 µM]; hNpr1 antagonist: -2.3%[70.6 µM]

How did COc1ccc(CNC(=O)N2CC(Oc3cccc(-c4nc(C)no4)c3)C2)cc1 do in these assays?
FLuc inh-1: inactive; NIH3T3 tox: inconclusive; HEK cytotox: inconclusive; GPT2 inh: inactive; hNpr1 antagonist: -21.5%

Results for CN(C)c1cccc(C(=O)NCC2CCN(c3cc(-c4ccc(F)cc4)[nH]n3)CC2)c1 ?
FLuc inh-1: inconclusive; NIH3T3 tox: inconclusive; HEK cytotox: inconclusive; GPT2 inh: inconclusive; hNpr1 antagonist: -22.1%

How did CN1Cc2ccc(C(=O)NCCOc3ccccc3)cc2OCC1=O do in these assays?
FLuc SDR -ATP: 18.8%[49.3 µM]; FLuc SDR ATP: inconclusive; FLuc inh-2: inconclusive

What do the screens show for `C[S+](=O)([O-])c1cccc(-c2nnc3ccc(C(=O)NCCc4ccc(Cl)cc4)cn23)c1`?
NIH3T3 tox: -19.7%; HEK cytotox: -17.0%; GPT2 inh: 3.3%

Results for CC(=O)OC1C(OC(=O)c2ccccc2)C2C(C)(C)CC(=O)CC2(C)C23CCC(C)(C2)C(O)CC13 (centres undefined) ?
GPT2 inh: inactive

What do the screens show for `COc1ccc(NC(=O)Nc2cccc(-c3ccc(N4CCCCC4)nn3)c2)c(OC)c1`?
FLuc inh-1: 0.316µM*; NIH3T3 tox: -17.9%; HEK cytotox: inconclusive; GPT2 inh: inactive; hNpr1 antagonist: 7.94µM*; FLuc SDR -ATP: inconclusive; FLuc SDR ATP: inconclusive; FLuc inh-2: 0.989µM*

What do the screens show for `Cc1cnc(C2CCN(C(=O)C3CCCC3)C2)n1Cc1ccccc1` (centres undefined)?
FLuc inh-1: inactive; NIH3T3 tox: -10.8%; HEK cytotox: -20.6%; GPT2 inh: -11.2%; hNpr1 antagonist: -19.6%

Results for C[C@H]1CCCN1C(=O)c1nnc(CNc2ccc(OC(F)(F)F)cc2)n1-c1ccccc1 ?
FLuc inh-1: inactive; NIH3T3 tox: -22.3%; HEK cytotox: inconclusive; GPT2 inh: inactive; hNpr1 antagonist: -0.3%

How did O=C(NCc1ccc(F)c(F)c1)c1ccc2oc(-c3ccccn3)nc2c1 do in these assays?
NIH3T3 tox: -32.5%; HEK cytotox: inconclusive; GPT2 inh: inactive

How did CCOCC1(C)COc2ccc(C(=O)Nc3ccc(Cl)cc3)cc2N1 (centres undefined) do in these assays?
FLuc inh-1: 11.2µM*; NIH3T3 tox: 44.7µM*; HEK cytotox: 39.8µM*; GPT2 inh: -15.8%[88.5 µM]; hNpr1 antagonist: 31.6µM*; FLuc SDR -ATP: 16.7%[49.3 µM]; FLuc SDR ATP: 11.4%[49.3 µM]; FLuc inh-2: inconclusive

What do the screens show for `CN1C(=O)C2(CCN(Cc3ccc(C(F)(F)F)cc3)C2)c2ccccc21` (centres undefined)?
FLuc inh-1: inactive; NIH3T3 tox: -30.2%; HEK cytotox: inconclusive; GPT2 inh: -2.9%; hNpr1 antagonist: -29.3%

Results for COc1ccccc1C(=O)Nc1ccc(-c2nc3ccccc3s2)c(C)c1 ?
FLuc SDR -ATP: 23.0%; FLuc SDR ATP: 14.4%; FLuc inh-2: inconclusive

What do the screens show for `COc1ccc(OC)c(CN2CCNc3cnc(OCc4cccnc4)cc3C2)c1`?
FLuc inh-1: inactive; NIH3T3 tox: inconclusive; HEK cytotox: inconclusive; GPT2 inh: inactive; hNpr1 antagonist: -10.8%[70.6 µM]

How did COCCn1c(C)cnc1CC1CCCN(C(=O)C2(c3ccc(OC)cc3)CC2)C1 (centres undefined) do in these assays?
FLuc inh-1: inactive; NIH3T3 tox: -6.3%; HEK cytotox: -3.0%; GPT2 inh: inactive; hNpr1 antagonist: -4.6%
